Measurements published in the supplement of paper PMC11732987, “Enantioselective OTUD7B fragment discovery through chemoproteomics screening and high-throughput optimisation” (Communications Chemistry, 2025).

Legend:
Test in all cases: log2 ratio of Biotin-Ahx-Ub-VS probe labelling (fragment/DMSO); higher = less target engagement (more negative = stronger competition), active = hit call of the paper (q ≤ 0.05, log2 ratio ≤ -1)
Conditions in all cases: compound concentration: 200 uM; treatment time: 3 h
[1] = target: USP9X (UniProt Q93008)
How it was run: (§1)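 In triplicate, 495 µg of HEK293T lysate per sample was incubated with fragment at 200 µM or vehicle for 3 h. Biotin-Ahx-Ub-VS was then added to 0.5 µM final for 1 h, and labelled DUBs were captured with NeutrAvidin, digested with LysC and trypsin, and measured by diaPASEF LC-MS/MS. Data are average log2 fragment/vehicle ratios by unpaired t-test from global-median-normalised Spectronaut label-free quantities, restricted to proteins with ≥2 unique peptides.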

[2] = target: UniProt O00487
Chain of UniProt O00487 (O00487 whole entry): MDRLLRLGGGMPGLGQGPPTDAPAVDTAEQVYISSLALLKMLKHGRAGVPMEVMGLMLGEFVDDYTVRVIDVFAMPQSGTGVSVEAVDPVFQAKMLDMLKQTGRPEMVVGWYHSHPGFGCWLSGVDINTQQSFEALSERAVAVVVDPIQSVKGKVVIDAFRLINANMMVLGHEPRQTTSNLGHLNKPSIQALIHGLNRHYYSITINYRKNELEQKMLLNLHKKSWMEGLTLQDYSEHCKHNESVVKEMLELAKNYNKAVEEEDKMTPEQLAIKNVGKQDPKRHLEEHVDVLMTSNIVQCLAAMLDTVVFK
How it was run: as §1

[3] = target: UniProt O00507
Chain of UniProt O00507 (O00507 whole entry): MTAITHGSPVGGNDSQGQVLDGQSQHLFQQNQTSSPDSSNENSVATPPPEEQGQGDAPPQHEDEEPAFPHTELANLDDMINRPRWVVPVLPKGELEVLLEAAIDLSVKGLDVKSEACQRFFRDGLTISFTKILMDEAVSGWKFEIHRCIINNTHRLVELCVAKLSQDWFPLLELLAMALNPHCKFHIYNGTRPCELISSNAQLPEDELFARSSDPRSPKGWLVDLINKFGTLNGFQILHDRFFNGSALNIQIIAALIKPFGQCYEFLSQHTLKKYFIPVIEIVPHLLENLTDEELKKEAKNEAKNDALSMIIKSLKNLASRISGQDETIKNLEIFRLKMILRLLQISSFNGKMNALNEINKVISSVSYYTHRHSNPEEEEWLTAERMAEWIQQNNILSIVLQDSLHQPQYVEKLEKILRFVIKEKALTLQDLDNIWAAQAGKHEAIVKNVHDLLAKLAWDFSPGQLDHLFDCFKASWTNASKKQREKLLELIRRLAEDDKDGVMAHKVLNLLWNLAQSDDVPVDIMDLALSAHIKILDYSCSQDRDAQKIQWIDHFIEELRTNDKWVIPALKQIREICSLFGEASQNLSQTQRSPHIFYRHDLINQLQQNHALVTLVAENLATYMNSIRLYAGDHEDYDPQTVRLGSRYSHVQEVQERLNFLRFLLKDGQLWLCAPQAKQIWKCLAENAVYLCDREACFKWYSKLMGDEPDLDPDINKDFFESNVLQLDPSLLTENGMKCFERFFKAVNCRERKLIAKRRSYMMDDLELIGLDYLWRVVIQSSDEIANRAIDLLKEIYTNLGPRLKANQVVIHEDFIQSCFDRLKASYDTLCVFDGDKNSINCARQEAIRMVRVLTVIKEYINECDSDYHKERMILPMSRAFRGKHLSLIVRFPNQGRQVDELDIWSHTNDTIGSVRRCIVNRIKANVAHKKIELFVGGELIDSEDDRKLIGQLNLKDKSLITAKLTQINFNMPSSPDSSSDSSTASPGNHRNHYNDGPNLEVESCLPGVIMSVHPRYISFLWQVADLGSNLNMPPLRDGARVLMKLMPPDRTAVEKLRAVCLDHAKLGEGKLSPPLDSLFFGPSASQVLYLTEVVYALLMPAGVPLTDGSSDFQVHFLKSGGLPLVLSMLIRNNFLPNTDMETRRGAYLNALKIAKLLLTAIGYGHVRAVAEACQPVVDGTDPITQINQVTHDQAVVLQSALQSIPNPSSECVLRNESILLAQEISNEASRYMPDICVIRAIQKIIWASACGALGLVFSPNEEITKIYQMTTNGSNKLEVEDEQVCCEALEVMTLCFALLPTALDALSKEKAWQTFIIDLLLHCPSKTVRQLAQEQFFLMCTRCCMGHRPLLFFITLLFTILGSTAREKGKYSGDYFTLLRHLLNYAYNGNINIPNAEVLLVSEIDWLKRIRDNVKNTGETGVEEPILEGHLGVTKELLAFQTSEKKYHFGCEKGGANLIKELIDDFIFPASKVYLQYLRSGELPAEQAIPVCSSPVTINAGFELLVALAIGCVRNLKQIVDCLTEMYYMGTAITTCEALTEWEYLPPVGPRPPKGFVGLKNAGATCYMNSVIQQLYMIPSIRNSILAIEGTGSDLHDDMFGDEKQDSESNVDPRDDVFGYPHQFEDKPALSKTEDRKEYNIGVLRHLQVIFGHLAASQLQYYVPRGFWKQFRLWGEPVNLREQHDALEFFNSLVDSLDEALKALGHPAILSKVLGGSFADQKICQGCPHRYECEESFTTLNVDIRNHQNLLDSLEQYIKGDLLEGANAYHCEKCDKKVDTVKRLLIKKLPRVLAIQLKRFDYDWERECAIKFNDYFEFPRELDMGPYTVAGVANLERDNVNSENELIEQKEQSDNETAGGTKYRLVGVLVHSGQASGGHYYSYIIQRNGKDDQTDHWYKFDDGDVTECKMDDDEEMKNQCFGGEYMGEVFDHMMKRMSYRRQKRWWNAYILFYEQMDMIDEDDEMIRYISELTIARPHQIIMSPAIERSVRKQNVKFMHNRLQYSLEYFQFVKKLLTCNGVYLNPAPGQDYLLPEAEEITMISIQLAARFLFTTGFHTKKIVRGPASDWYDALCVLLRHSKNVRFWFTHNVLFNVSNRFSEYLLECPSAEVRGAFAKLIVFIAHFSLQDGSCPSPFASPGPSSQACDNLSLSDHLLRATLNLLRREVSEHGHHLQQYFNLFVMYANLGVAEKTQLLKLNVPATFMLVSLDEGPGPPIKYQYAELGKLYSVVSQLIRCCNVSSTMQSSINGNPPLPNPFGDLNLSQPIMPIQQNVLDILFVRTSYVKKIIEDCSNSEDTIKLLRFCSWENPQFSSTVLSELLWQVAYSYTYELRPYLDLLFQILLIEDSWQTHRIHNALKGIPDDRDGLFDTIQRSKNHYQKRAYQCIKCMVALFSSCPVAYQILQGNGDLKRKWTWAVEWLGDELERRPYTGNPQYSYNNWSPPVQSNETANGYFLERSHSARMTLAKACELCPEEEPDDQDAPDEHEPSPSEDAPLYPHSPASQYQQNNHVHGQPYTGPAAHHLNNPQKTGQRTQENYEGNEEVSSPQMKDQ
How it was run: as §1

[4] = target: UniProt P51784
Chain of UniProt P51784 (P51784 whole entry): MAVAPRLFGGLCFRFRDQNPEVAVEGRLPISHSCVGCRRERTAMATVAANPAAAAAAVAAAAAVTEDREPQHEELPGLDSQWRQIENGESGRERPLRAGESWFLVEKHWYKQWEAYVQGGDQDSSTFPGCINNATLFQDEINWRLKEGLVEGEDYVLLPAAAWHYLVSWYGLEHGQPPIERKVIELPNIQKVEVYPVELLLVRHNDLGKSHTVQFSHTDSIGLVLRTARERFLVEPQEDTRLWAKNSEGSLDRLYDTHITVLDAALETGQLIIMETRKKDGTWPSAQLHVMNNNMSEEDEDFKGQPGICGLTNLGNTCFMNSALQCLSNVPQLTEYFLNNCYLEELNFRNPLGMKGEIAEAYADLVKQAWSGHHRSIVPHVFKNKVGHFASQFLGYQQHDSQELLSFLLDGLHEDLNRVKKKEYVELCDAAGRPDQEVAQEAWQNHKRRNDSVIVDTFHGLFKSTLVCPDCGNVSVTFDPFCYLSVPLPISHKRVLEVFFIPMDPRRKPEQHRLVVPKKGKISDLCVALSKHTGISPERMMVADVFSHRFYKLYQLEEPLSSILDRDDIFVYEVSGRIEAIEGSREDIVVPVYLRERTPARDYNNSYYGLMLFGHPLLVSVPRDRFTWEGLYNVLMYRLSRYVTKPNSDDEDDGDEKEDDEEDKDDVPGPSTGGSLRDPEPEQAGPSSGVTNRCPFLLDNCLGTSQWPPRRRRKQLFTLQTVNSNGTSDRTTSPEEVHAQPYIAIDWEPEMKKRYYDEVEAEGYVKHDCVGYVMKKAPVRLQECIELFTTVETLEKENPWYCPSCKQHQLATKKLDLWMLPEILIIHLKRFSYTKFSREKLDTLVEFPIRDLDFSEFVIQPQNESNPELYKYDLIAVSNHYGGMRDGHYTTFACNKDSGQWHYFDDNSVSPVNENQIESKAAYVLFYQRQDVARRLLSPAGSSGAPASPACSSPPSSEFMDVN
How it was run: as §1

[5] = target: T1, UniProt Q5T2D3
T1 sequence (whole entry): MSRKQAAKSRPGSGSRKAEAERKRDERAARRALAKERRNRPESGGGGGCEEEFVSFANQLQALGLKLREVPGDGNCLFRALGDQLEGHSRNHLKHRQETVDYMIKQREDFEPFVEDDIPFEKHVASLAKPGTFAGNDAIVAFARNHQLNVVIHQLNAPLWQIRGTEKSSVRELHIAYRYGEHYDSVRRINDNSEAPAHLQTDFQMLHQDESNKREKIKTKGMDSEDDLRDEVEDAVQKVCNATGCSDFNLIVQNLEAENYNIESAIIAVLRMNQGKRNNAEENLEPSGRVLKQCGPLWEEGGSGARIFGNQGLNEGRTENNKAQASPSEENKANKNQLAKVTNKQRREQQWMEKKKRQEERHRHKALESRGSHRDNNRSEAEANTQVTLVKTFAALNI
How it was run: as §1

[6] = target: T2, UniProt Q8TE49
T2 sequence (whole entry): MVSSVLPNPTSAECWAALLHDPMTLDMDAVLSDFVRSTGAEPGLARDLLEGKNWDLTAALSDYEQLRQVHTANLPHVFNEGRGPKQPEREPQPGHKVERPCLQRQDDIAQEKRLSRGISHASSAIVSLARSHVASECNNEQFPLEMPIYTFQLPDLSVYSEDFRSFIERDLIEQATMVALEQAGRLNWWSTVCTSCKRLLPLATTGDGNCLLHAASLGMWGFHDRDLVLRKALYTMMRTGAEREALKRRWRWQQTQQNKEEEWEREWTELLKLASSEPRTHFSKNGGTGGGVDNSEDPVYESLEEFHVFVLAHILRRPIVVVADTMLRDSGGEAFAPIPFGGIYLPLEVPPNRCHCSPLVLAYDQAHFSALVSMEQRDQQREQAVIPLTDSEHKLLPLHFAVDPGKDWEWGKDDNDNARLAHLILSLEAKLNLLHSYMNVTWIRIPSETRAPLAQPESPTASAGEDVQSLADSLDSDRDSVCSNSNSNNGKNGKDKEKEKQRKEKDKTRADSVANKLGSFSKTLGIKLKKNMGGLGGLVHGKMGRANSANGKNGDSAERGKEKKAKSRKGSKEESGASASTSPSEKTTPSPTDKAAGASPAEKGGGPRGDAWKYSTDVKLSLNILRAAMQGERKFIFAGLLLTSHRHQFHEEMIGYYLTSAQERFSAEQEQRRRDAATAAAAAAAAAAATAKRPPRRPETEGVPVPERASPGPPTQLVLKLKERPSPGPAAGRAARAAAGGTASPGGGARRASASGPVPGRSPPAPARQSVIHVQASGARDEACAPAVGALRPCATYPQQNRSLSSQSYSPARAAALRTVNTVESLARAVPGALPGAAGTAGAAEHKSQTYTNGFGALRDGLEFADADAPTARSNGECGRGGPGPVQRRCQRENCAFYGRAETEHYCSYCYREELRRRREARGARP
How it was run: as §1

[7] = target: T3, UniProt Q9P2H5
T3 sequence (whole entry): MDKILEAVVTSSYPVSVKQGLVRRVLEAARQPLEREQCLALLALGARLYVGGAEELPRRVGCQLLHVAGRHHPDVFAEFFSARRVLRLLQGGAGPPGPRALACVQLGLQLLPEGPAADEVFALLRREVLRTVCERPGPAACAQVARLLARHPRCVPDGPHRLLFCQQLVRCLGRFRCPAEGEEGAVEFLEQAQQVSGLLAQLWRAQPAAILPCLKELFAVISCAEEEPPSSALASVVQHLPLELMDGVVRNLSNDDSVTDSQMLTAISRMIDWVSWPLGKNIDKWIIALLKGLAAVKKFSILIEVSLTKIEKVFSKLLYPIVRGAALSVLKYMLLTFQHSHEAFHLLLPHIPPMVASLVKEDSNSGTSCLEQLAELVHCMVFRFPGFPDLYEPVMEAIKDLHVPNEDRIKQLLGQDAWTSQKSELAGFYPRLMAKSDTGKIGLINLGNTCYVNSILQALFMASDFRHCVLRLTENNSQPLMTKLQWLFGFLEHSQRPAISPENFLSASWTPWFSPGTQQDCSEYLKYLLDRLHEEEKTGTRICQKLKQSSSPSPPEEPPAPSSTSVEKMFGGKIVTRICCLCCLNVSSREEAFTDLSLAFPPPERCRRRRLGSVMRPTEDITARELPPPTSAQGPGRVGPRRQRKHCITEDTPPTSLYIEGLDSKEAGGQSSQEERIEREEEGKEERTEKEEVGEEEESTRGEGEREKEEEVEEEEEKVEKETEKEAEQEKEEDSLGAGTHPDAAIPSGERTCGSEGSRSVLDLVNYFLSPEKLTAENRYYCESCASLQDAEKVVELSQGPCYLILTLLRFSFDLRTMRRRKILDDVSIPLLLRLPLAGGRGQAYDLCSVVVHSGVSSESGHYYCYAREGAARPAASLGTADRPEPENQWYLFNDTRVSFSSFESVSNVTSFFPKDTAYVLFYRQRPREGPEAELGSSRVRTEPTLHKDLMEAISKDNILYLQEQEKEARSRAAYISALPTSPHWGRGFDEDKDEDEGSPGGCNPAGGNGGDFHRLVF
How it was run: as §1

[8] = target: T4, UniProt Q9UGI0
T4 sequence (whole entry): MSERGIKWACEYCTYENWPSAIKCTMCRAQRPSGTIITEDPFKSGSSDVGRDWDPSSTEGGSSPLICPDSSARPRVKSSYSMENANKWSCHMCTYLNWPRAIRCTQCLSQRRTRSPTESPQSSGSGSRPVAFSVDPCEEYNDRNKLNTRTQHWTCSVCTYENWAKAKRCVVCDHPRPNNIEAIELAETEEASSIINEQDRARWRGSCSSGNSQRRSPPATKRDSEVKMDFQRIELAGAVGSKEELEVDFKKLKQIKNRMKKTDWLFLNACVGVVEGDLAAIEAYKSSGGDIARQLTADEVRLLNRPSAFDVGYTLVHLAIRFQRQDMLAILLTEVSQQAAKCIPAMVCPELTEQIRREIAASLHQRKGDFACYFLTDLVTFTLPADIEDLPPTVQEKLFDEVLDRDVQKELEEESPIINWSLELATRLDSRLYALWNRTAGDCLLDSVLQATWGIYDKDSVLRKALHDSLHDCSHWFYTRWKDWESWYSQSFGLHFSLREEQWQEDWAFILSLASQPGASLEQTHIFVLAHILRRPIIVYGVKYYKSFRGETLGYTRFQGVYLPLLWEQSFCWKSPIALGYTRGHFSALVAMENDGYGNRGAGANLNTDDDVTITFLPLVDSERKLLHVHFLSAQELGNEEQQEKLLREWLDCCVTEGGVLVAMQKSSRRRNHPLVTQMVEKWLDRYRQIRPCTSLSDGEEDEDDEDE
How it was run: as §1

[9] = target: T5, YOD1 (UniProt Q5VVQ6)
T5 sequence (whole entry): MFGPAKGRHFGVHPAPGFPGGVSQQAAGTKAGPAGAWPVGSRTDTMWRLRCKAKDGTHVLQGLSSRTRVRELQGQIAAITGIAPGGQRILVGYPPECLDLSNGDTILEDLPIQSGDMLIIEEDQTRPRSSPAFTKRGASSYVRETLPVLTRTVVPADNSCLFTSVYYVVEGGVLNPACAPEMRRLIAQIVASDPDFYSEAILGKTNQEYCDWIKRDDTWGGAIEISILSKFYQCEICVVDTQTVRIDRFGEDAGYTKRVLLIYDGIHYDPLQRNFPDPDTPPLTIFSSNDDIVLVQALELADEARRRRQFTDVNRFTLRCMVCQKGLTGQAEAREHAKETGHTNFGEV
How it was run: as §1

Measured: log2 ratio of Biotin-Ahx-Ub-VS probe labelling

Cc1cc(NC(=O)CCl)n(-c2ccccc2)n1
inactive: [1] 0.0409 | [2] -0.0689 | [3] 0.159 | [4] -0.0134 | [5] 0.000838 | [6] -0.548 | [7] -0.36 | [8] -0.672 | [9] 0.179
